Test results: ChEMBL document CHEMBL1157539, “Thousands of chemical starting points for antimalarial lead identification” (Nature, 2010)

How the values were obtained:
Type in all cases: functional
Plasmodium falciparum [1] = assay: GSK_TCMDC: Inhibition of Plasmodium falciparum 3D7 in whole red blood cells, using parasite LDH activity as an index of growth. Test compounds present at 2uM
Plasmodium falciparum [2] = assay: GSK_TCMDC: Inhibition of Plasmodium falciparum Dd2 in whole red blood cells, using parasite LDH activity as an index of growth. Test compounds present at 2uM
HepG2 = assay: GSK_TCMDC: Percent inhibition of human HepG2 cell line. Test compounds present at 10uM.

| SMILES | Inhibition (Plasmodium falciparum [1]) [%] | Inhibition (Plasmodium falciparum [2]) [%] | Inhibition (HepG2) [%] |
| --- | --- | --- | --- |
| N=C(N)Nc1nc(-c2cccc(NC(=O)NCc3ccc(OC(F)(F)F)cc3)c2)cs1 | 100 | 26 | 0 |
| CN1CCC(C(=O)N(Cc2ccc(-c3ccc(CNCCc4ccc(S(C)(=O)=O)cc4)cn3)cc2)Cc2ccc3c(c2)OCO3)CC1.O=C(O)C(F)(F)F | 91 | 51 | 16 |
| O=C(/C=C/c1ccc(Cl)c(Cl)c1)NCCCCCCN1CCN(C(=O)Nc2cc(F)cc(F)c2)CC1 | 86 | 0 | 23 |
| CCn1c(Sc2ccc(C#N)c([N+](=O)[O-])c2)nnc1-c1ccc(Cl)cc1 | 97 | 93 | 0 |
| CCCCOc1c(CNCCCCCCNCc2ccc3ccccc3c2OCCCC)ccc2ccccc12.CS(=O)(=O)O | 96 | 89 | 99 |
| COc1ccc(CNCc2cccc(-c3ccc(-c4nc5cccc(C)c5[nH]4)cc3)c2)cc1.O=C(O)C(F)(F)F | 100 | 70 | 23 |
| CCCCNC(=O)[C@H](Cc1ccccc1)NC(=O)c1ccc(O)c(-c2ccc(Cl)c(Cl)c2)c1 | 98 | 97 | 0 |
| COc1ccc(Nc2ccnc3cc(Cl)ccc23)cc1OC | 100 | 91 | 36 |
| CCCC(CNC(=O)c1cc2c(Cl)cc(Cl)cc2[nH]1)CNc1cc(=O)c2ccccc2[nH]1.O=C(O)C(F)(F)F (stereo unspecified) | 100 | 94 | 9 |
| O=C(/C=C/c1ccc(Cl)c(Cl)c1)NCCCCCN1CCCN(C(=O)Nc2ccc(Cl)c(Cl)c2)CC1 | 100 | 2 | 55 |
| COc1ccc(Nc2ncc3c(-c4cccc(NC(=O)Cc5cccnc5)c4)c[nH]c3n2)cc1OC | 98 | 85 | 27 |
| CC(C)C[C@H](NC(=O)c1ccc(OCCN2CCOCC2)cc1)C(=O)N[C@H](/C=N/N1CCNC1=O)CCc1ccccc1 | 89 | 94 | 1 |
| CCOC(=O)c1cncc(/C=C/c2cc(C)cnc2N)c1 | 86 | 3 | 4 |
| COc1cc(Nc2ccnc3cc(-c4nccs4)ccc23)ccc1OCCCc1nc2ccccc2[nH]1.Cl | 100 | 68 | 100 |
| Clc1ccc(CNc2nc(NCCc3c[nH]cn3)nc(NC3CCCCC3)n2)cc1 | 100 | 1 | 0 |
| CCOC(=O)C1=C(C)NC2=C(C(=O)CC(C)(C)C2)C1c1ccc(Br)cc1 (stereo unspecified) | 90 | 66 | 0 |
| Cc1c(OC(C)C)nc2ccccc2c1C(=O)N[C@H](c1cccc(F)c1)C1CC1 | 83 | 34 | 6 |
| CCCCn1c(Sc2ccc(C#N)c([N+](=O)[O-])c2)nnc1-c1ccc(OC)cc1 | 93 | 61 | 12 |
| CN(C)CCOc1ccc(NC(=O)NC(C)(C)c2nc(-c3ccc(Cl)c(O)c3)c(-c3ccncc3)[nH]2)cc1.Cl | 98 | 98 | 22 |
| NCCCNc1nccc(N2CCc3ncnc(Nc4ccc(OCc5cccc(F)c5)c(Cl)c4)c3C2)n1 | 98 | 93 | 18 |
| Cc1ccc(-c2nc3cc(C(=O)NC4CCN(Cc5ccccc5)CC4)ccc3[nH]2)cc1 | 100 | 53 | 20 |
| CC(CCCC(=O)Nc1ccc(CC(C)NCCc2cccc(Cl)c2)cc1)NCCc1cccc(Cl)c1 (stereo unspecified) | 100 | 14 | 98 |
| COc1ccc(Nc2ncc3c(-c4cccc(NC(=O)c5ccc(N)cc5)c4)c[nH]c3n2)cc1OC | 84 | 31 | 83 |
| COc1ccc(Nc2ncc3c(-c4cccc(NC(=O)Cc5cccc(O)c5)c4)c[nH]c3n2)cc1OC | 100 | 96 | 44 |
| Cc1cccc(C)c1N1CCN(C2CCC(NC(=O)c3cc4ccccc4[nH]3)CC2)CC1 (stereo unspecified) | 100 | 64 | 31 |
| Cc1c(CNCCN2CCCCC2)c(C(=O)O)c(C)n1Cc1ccc(Cl)cc1 | 97 | 93 | 4 |
| CC(C)C[C@@H](/C=N/NC(N)=O)NC(=O)[C@H](CC(C)C)NC(=O)[C@H](CC(C)C)NC(=O)OCc1ccccc1 | 100 | 99 | 41 |
